High-throughput results from PubChem BioAssay.
rTrxR1 inhibitor: inhibitors of rat thioredoxin reductase 1 | recombinant rTrxR1, NADPH fluorescence consumption, selenite substrate | Potency, µM (doses to about 114 µM), inactives show at the highest dose activity change, negative = inhibition, usual class: inhibitors | 1% of 390,000 active; note: % is set by controls: 0 for no effect and ±100 for the full control effect; nearly all actives have a fitted effect of over 65% in size
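Rat TrxR1 (90 nM in the dispensed reagent) was pre-reduced with 400 uM NADPH for 5 min at room temperature, then incubated with compound for 15 min. After 400 uM selenite was added, NADPH fluorescence (Ex 340/Em 450 nm) was followed for 8 min.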
VDR inh: blocks the human vitamin D receptor; P11473; VDR-SRC2-3 peptide fluorescence polarization, 2 h; Potency, µM, inactives show max response, negative = inhibition, usual class: inhibitors; 0.93% of 400,000 active; AID 504847; note: % is set by controls: 0 for no effect and ±100 for the full control effect
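Fluorescence polarization assay measuring small-molecule disruption of VDR binding to the coregulator peptide SRC2-3. Compounds were pin-transferred (23 nl) into the reagent mix and incubated 2 h at room temperature before reading.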
Vif-APOBEC3F blk: blocks the Vif interaction with APOBEC3F. HeLa A3F-eYFP + Vif (tagged APOBEC3F with the HIV-1 protein that degrades it), YFP fluorescence increase. Potency, µM (highest dose often 46.1 µM), for inactives: top-dose activity, negative = active. 0.2% of 390,000 active. AID 602313; note: % of control where 0% means no effect; nearly all actives have a fitted effect of over 65% in size
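HeLa cells stably expressing Vif plus C-terminally eYFP-tagged A3F were seeded, incubated overnight at 37 deg C, dosed with compound, incubated overnight again at 37 deg C. Yellow fluorescence (Ex 488/Em 500-530) reported blocked Vif-mediated A3F-eYFP degradation.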
Vif-APOBEC3G blk: Vif-A3G binding inhibition; Q9HC16; HeLa A3G-eYFP + Vif (tagged APOBEC3G with the HIV-1 protein that degrades it), YFP fluorescence, overnight; Potency, µM (highest dose often 46.1 µM), inactives show at the highest dose activity, negative = active, most hits filed as inhibitors; 0.076% of 410,000 active; AID 602310; note: % is set by controls: 0 for no effect and ±100 for the full control effect; nearly all actives have a fitted effect of over 60% in size
Target sequence (Q9HC16 whole entry, looked up): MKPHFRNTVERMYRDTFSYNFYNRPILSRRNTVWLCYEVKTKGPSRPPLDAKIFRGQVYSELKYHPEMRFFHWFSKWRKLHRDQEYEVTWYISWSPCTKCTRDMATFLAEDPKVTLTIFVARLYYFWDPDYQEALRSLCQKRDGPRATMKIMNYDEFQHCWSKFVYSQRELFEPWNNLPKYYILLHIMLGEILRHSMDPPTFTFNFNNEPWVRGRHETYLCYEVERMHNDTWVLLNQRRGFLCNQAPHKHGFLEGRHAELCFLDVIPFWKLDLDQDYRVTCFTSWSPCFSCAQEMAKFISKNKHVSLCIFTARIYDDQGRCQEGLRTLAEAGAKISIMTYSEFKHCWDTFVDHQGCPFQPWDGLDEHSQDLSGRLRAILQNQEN
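Read-out is eYFP fluorescence (Ex 488/Em 500-530) from Vif-expressing HeLa A3G-eYFP cells; more signal means A3G escaped Vif-mediated degradation. Cells plated overnight, compound pinned in, incubated overnight at 37 deg C.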
TrxR1 substrate: is turned over as a substrate by rat TrxR1. O89049. purified TrxR1 substrate turnover, NADPH consumption readout. Potency, µM (doses to about 114 µM), inactives show at the top dose activity change, negative = substrate turnover. 0.01% of 390,000 active. AID 588456; note: % is set by controls: 0 for no effect and ±100 for the full control effect; nearly all actives have a fitted effect of over 50% in size
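Rat TrxR1, dispensed at 90 nM, was prereduced with 400 uM NADPH (final) for 5 min at ~22 deg C, then incubated with compound 15 min before 400 uM selenite. A first-read NADPH fluorescence drop versus no-compound background flagged substrates.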
VDR inh confirm: confirmation of human vitamin D receptor inhibitors; shares compounds with VDR inh; VDR-coactivator inhibition assay, qHTS confirmation; Potency, µM, usual class: inhibitors; 89% of 840 active; AID 602199
VDR FP fluor: confirmation of human VDR-coactivator binding inhibitors, fluorescein label. shares compounds with VDR inh. VDR-coactivator binding, fluorescein fluorescence polarization. Potency, µM (titrated, usually from 57.1 µM), without a hit: at the highest dose activity change, negative = inhibition, actives largely listed as inhibitors. 48% of 840 active. AID 602200
VDR bla: inhibits human VDR in beta-lactamase reporter cells; shares compounds with VDR inh; 23% of 840 active; VDR beta-lactamase reporter cells, FRET ratio; cells co-treated with VDR agonist LG190178; Potency, µM (top dose mostly 46.1 µM), for the others: at the highest dose activity change, negative = inhibition, actives largely listed as inhibitors; AID 602202; note: % is set by controls: 0 for no effect and ±100 for the full control effect
VDR viability: cytotoxic in counter-screen for VDR inhibitors | 18% of 840 active | Potency, µM (top dose mostly 48.3 µM), without a hit: top-dose activity change, negative = cytotoxicity, usual class: cytotoxic | shares compounds with VDR inh | cytotoxicity counter-screen, cell viability, qHTS;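 note: plate controls were DMSO for no effect and high-concentration cycloheximide for full effect; nearly all actives have a fitted effect of over 75% in size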
The depositor's hits bear a star; ? = inconclusive; . = no result given; [ ] = another dose, or the depositor's remark. The list is not random: actives were taken first. Their share in the collection is about 1.8%. Calls come from the whole dose curve; as a rule, active = well fitted curve in the direction sought with a large enough effect; inconclusive = small, poorly fitted or top-dose-only effect, or another doubt; inactive = no such curve, though single readings can be large; an effect the other way counts as inactive or inconclusive. Potency is the fitted concentration of half-maximal effect.

SMILES	rTrxR1 inhibitor	VDR inh	Vif-APOBEC3F blk	Vif-APOBEC3G blk	TrxR1 substrate	VDR inh confirm	VDR FP fluor	VDR bla	VDR viability
Cc1ccc(C)c(C(=O)C[n+]2cccc(Br)c2)c1	-33.6%	.	.	1.3%	-7.1%	.	.	.	.
CC(N=Cc1cccc(O)c1O)c1ccccc1 (centres undefined)	39.8µM*	50.1µM*	1.5%	1.1%	-11.5%	20*	10µM*	11.6µM*	-16.7%
O=C(/C=C/c1ccc(Cl)cc1)c1ccc([N+](=O)[O-])o1	5.01µM*	11.2µM*	-4.2%	?	-2.3%	1.26*	1µM*	7.31µM*	1.2%
Cc1cc(O)c(C=O)c(O)c1C(=O)O	.	8.5%	.	.	.	.	.	.	.
O=C1C(=Cc2cccn2-c2ccc(O)cc2)C(=O)c2ccccc21	18.9%	19.7%	?	-6.7%	-1.3%	.	.	.	.
C=C1C=C(C(F)F)n2ncc(C(=O)NCc3ccc(OC)c(OC)c3)c2N1	15.5%	.	.	-0.8%	8.4%	.	.	.	.
N#CC1=C(N)C(C#N)(C#N)C(c2cccnc2)C2CC(c3ccccc3)CC=C12 (centres undefined)	?	25.1µM*	0.4%	-18.4%	7.5%	?	8.91µM*	?	-16.1%
Cc1ccc(/C=C/C(=O)N2CCN(S(=O)(=O)c3c(C)c(C)cc(C)c3C)CC2)o1	-76.4%[57.1 µM]	-48.6%	-16.4%	-24.7%	-4.0%[11.4 µM]	.	.	.	.
Cc1ccc(C2=NOC(=O)/C2=C\c2ccccc2)cc1	3.98µM*	31.6µM*	-23.2%	-3.5%	3.5%	7.52*	?	-0.2%	29.7%
O=C(O)c1cc(-c2ccco2)nc2ccccc12	?	79.4µM*	-6.4%	4.1%	134.2%[57.1 µM]	.	.	.	.
Oc1ccccc1CNc1cnc2ccccc2c1	-8.9%[57.1 µM]	-1.0%	-10.2%	-2.6%	40.2%[57.1 µM]	.	.	.	.
Cc1sc(C(C2C(=O)CC(C)(C)CC2=O)C2C(=O)CC(C)(C)CC2=O)cc1[N+](=O)[O-]	2µM*	?	3.1%	?	-7.0%	6.31*	3.98µM*	1.1%	2.0%
CCOc1ccc(NC(=O)Cn2c(=O)n(Cc3ccccc3)c(=O)c3sc4ccccc4c32)cc1	3.1%	-6.7%	-0.6%	0.8%	2.0%	.	.	.	.
Cc1cccc2c1N(CCCOc1ccccc1)C(=O)C2=O	9.3%	50.1µM*	-14.4%	-0.3%	-0.8%	18.9*	?	-9.8%	10.3%
Cc1ccc(N2NC(=O)/C(=C/c3ccc(-c4ccc(Cl)c(C(=O)O)c4)o3)C2=O)cc1C	5.3%	4.5%	1.8%	0.2%	6.9%	.	.	.	.
COc1cc(CNCc2ccncc2)cc(Br)c1OCc1ccccc1F	11.7%	-5.2%	-12.8%	0.6%	-2.4%	.	.	.	.
CC(=O)Nc1ccc(Nc2nc(-c3sc(NC(C)=O)nc3C)cs2)cc1	9.8%	31.6µM*	-5.6%	-25.1%	2.7%	.	.	.	.
CCOc1ccc(C(=O)NCc2ccncc2)cc1	8.4%[57.1 µM]	7.8%	1.4%	-0.2%	6.1%[57.1 µM]	.	.	.	.
NNC(=O)c1cncn1-c1ccc(F)cc1	4.0%[57.1 µM]	-14.4%	-17.6%	-2.2%	-2.2%[57.1 µM]	.	.	.	.
